Only some compounds are listed: those with a hit (about 1.6% of all), similar ones and a draw of the others.
S1P3 antag = blocks the human S1P3 receptor; Q99500; CHO S1P3 NFAT-BLA reporter, FRET fluorescence, antagonist mode; inhibition, % at 4.98 µM; 0.27% of 170,000 active; AID 485;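 active = inhibition above the plate cutoff, the mean inhibition of test wells on that plate plus 3 SD, cut at about 28% in these data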;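 also: cells challenged with S1P at its EC80 of 0.8 µM; blue over green emission ratio from cleaved BLA substrate after 4 h stimulation; 0% = S1P-stimulated wells and 100% = unstimulated DMSO-only wells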
Target sequence (Q99500 whole entry, looked up): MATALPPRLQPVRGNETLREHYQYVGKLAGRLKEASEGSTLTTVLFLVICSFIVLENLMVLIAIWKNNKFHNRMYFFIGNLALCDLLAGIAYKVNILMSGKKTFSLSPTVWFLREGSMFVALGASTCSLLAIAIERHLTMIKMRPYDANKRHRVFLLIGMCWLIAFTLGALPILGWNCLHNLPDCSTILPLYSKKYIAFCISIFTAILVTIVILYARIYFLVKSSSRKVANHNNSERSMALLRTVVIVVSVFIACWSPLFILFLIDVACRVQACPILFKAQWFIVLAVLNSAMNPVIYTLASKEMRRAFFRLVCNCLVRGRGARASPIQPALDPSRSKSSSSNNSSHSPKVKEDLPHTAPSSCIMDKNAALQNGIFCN
DTT redox prof = compounds producing H2O2 with reducing agent – biochemical, NIH compound library profiling, artefact control for MLSCN library redox annotation, primary screen; 0.03% of 200,000 active; DTT-dependent redox cycling H2O2, phenol red/HRP absorbance; 100% = 100 µM peroxide control, 0% = buffer; AID 878; activation, % at 10 µM;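 active = activation of at least 50% relative to the plate's high and low controls in the primary single-dose screen; inactive = activation below 50%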;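 also: compound incubated with DTT at 0.8 mM final as the reducing agent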
S1P4 agonist = activates the human S1P4 receptor; O95977; 0.35% of 220,000 active; S1P4-expressing cell line, agonist reporter assay; activation, % at 4.98 µM; AID 1509; in the data active = activation above about 11%;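 also: 0% = DMSO vehicle and 100% = reference agonist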
p97 inhibitor = inhibitors of human p97 ATPase. 0.42% of 220,000 active. recombinant p97 ATPase, Kinase-Glo ATP luminescence, 3 h. inhibition, % at 8 µM. P55072; in the data active = inhibition above about 15%;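 also: 0% = DMSO vehicle and 100% = wells lacking enzyme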
S1P4 antagonist = human S1P4 receptor antagonism; O95977; S1P4-expressing cells, antagonist mode, reporter read-out; inhibition, % at 4.98 µM; 0.26% of 220,000 active; in the data active = inhibition above about 29%;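 also: 0% = wells stimulated with agonist and 100% = vehicle wells without agonist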
Arbovirus anti = blocks arbovirus infection. 0.37% of 200,000 active. arbovirus infection cell-based antiviral screen. AID 1251. inhibition, % at 10 µM; in the data active = inhibition above about 30%
* hit, by the source's call; / = not tested or not shown; ! = not active in a repeat.

SMILES	S1P3 antag	DTT redox prof	S1P4 agonist	p97 inhibitor	S1P4 antagonist	Arbovirus anti
C=CCn1c(C)csc1=Nc1ccc(C(=O)O)cc1	15	0	1	4	-10	7
Cn1c(=NC(=O)c2ccco2)sc2ccccc21	6	0	0	-1	-8	-6
CCCCSCc1nc2ccccn2c1Br	1	-1	-1	-2	-2	-7
CCN(CC)CC(=O)Nc1c(C)cccc1C	-9	0	1	20*!	-13	13
COCc1cc(=O)[nH]c(-c2ccccc2)n1	10	-2	2	-3	-8	3
CCNC(=O)CC1SC(=Nc2cccc3ccccc23)N(C)C1=O (stereo unspecified)	7	0	2	1	-14	-3
COc1ccc(CN2CCN(CC(O)Cn3c4ccccc4c4ccccc43)CC2)cc1 (stereo unspecified)	-2	0	0	2	-4	-35
Nc1ccc(Oc2ccc3c(c2)C(=O)N(CC2CCCO2)C3=O)cc1 (stereo unspecified)	-9	/	0	-5	-2	/
Cc1ccc(S(=O)(=O)N/N=C\c2ccc3c(c2)OCO3)cc1	/	0	0	16*	-10	-6
COCCN=c1scc(-c2cccs2)n1/N=C/c1ccc(O)c(O)c1O	-9	2	13*	2	-16	-14
CCOc1ccc(N2CC(C(=O)Nc3ccccc3N3CCOCC3)CC2=O)cc1 (stereo unspecified)	/	0	-1	-1	-5	9
C/C(=N\NC(=O)c1cccc(N/N=C(\C)c2ccc([N+](=O)[O-])cc2)c1)c1ccc([N+](=O)[O-])cc1	-2	/	-1	0	-12	/
COc1ccc(-c2csc(NC(=O)Cc3cccc4ccccc34)c2C(=O)O)cc1	-7	1	1	5	-2	47*
CC1C(c2ccccc2)N(C)C(c2ccccc2)C(C)C1(O)C#Cc1ccccc1 (stereo unspecified)	4	0	40*	-4	-12	-44
CCOc1ccc(S(=O)(=O)N2CCN(c3ccccc3OC)CC2)c2cccnc12	8	0	1	-5	-13	34*
COc1ccc(CN2C(=O)c3cccnc3C2Nc2cc(Cl)ccc2OC)cc1 (stereo unspecified)	27	-2	1	3	0	-2
CC1Cc2ccccc2N1C(=O)CSC1=NCCS1 (stereo unspecified)	/	-1	0	3	10	0
CN=C(Nc1cc(C)nn1CCC#N)c1ccccc1	-18	2	0	0	4	5
CCOC(=O)N1CCN(S(=O)(=O)c2ccc(OCC)cc2)CC1	/	0	1	-3	13	23
CCOC(=O)c1ccc(NC(=O)CN2C(=O)CSC(C)C2=O)cc1 (stereo unspecified)	-5	0	2	1	-24	7
O=C(Nc1ccc(NC(=O)c2cccs2)cc1Cl)c1ccco1	-13	-1	1	-6	3	-10
COC(=O)C1=C(N)Oc2cc(N(C)C)ccc2C1c1ccccc1OC (stereo unspecified)	60*	0	1	5	2	-8
CCOc1cc(CNc2ccc(O)cc2)cc(Br)c1OCc1ccccc1F	/	2	0	8	-10	-23
CC(Oc1ccc(Cl)cc1Cl)C(=O)NCCCN1CCOCC1 (stereo unspecified)	99*	-1	3	-4	-20	-4
Cc1onc(-c2ccccc2)c1C(=O)Nc1nnc(N2CCCCCC2)s1	-7	-1	-1	-6	0	-5
SMILES	S1P3 antag	DTT redox prof	S1P4 agonist	p97 inhibitor	S1P4 antagonist	Arbovirus anti
O=[N+]([O-])c1ccc(-c2c(O)c3ccccc3c3nc4ccccc4nc23)cc1	2	-1	1	6	2	32*
O=C(Nc1nc(-c2ccccc2)cs1)c1ccc(=O)[nH]c1	-10	-1	0	-4	-21	38*
O=C(NN1CCCCC1)c1cnn2c(C(F)F)cc(-c3ccccc3)nc12	-8	0	0	0	-1	-2
COc1ccc(/C=C2\CC/C(=C\c3ccc(OC)c(OC)c3)C2=O)cc1OC	-5	2	0	-3	6	-2
CCN(CC)C(=O)c1c(NC(=O)c2ccccc2)sc(C)c1C	/	0	2	15*	-4	-3
Cc1cc(C(=O)CN2C(=O)NC3(CCCC3)C2=O)c(C)n1-c1ccc2c(c1)OCO2	-18	0	1	3	-2	-1
O=C(Nc1sc2c(c1C(=O)O)CCCCC2)c1cccs1	-5	0	1	0	6	46*
CCNc1nc(SCCOc2ccc(Cl)cc2Cl)nc(N(C)C)n1	7	-1	-1	2	-24	30*
O=C(CCCn1c(=O)[nH]c2cc(Cl)ccc2c1=O)NCCCN1CCN(c2ccc(F)cc2)CC1	-12	0	0	-4	-3	-1
Cn1c(NC(=O)C2CCCO2)cc(=O)n(C)c1=O (stereo unspecified)	-19	-1	-2	-1	-10	-1
O=C(O)/C(=N/NC(=O)c1ccc(Cl)cc1)c1ccccc1	8	/	-2	11	-5	/
O=c1cnn([C@@H]2O[C@H](CO)[C@@H](O)[C@H]2O)c(=O)[nH]1	-5	-1	0	1	4	78*
Cc1ccc(-c2csc3ncnc(NS(=O)(=O)c4ccc(Cl)cc4)c23)cc1	-21	0	0	-4	6	46*
CCOC(=O)C(NC(=O)c1cccc(Cl)c1)(OCc1ccc(F)cc1)C(F)(F)F (stereo unspecified)	24	0	0	3	-29	49*
O=C(Nc1cccc(NC(=O)c2cccs2)c1)c1ccco1	11	1	4	2	-13	64*
O=C(Nc1nc(-c2ccc(Cl)cc2Cl)cs1)c1ccc(OCC2CCCO2)cc1 (stereo unspecified)	17	0	1	7	7	68*
Cc1ccc(-n2cccc2/C=C2/C(=N)N3C(=NC2=O)SN=C3S(C)(=O)=O)cc1Cl	4	0	0	-4	8	34*
OCC1(CCOc2ccccc2)CCN(Cc2nc3ccc(F)cc3[nH]2)CC1	8	0	1	0	-10	55*
Cc1cc2ncn(/N=C/c3ccc([N+](=O)[O-])o3)c2cc1C	/	-2	-1	4	-13	-23
Cc1ccc(C)c(N2CCN(CC3CC=CCC3)CC2)c1 (stereo unspecified)	/	0	1	-1	-8	7
COc1ccc(-n2cccc2/C=C2\C(=N)N3N=C(c4ccco4)SC3=NC2=O)cc1	-10	0	0	6	-3	39*
Cc1nc(N)sc1C(=O)Nc1ccccc1	/	2	-1	-4	-23	2
O=C(Cn1nc(-c2ccccc2)c2ccccc2c1=O)Nc1ccc(O)cc1	6	/	1	6	-10	/
COc1ccc(OC)c(C2C(C(C)=O)=C(O)C(=O)N2CCC(=O)O)c1 (stereo unspecified)	104*	1	-3	6	-20	7
O=C(O)c1cccc(N/N=C/C2=C(Cl)c3cc(Cl)ccc3SC2)c1	-9	-2	0	8	1	46*

Screening results (PubChem)
